Results on 10 compounds are retold here after PubChem BioAssay (EPA / NIEHS).

SMILES strings stand for the structures. Where “and” joins values, the source holds several entries; their conditions need not be identical. Identical values can stand only once. Inconclusive results are not listed. More than one record can exist for a structure, and the calls need not agree. Calls of active or inactive are those of the source. The calls were made as follows, unless noted: active = hit-call score of the fitted dose curve at least 0.9, where 1 is the maximum; inactive = score below 0.9.

For orientation: AC50 means the midpoint of the concentration-response curve, whichever way the signal moves.

The target of experiment [1] is Retinoic acid receptor RXR-alpha (Homo sapiens) (UniProt P19793). The experiment can be described thus: OT_NURR1_NURR1RXRa_0480: Odyssey Thera (OT) 8-hour HEK293T Protein Complementation Assay for Nurr1/retinoid X receptor (RXR) (AID 2283385; active = hit-call score of the fitted dose curve at least 0.9, where 1 is the maximum). In outline: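 HEK293T cells expressing Nurr1 and RXRα fused to reporter fragments were dosed with compound for 8 hours. Complex formation was read as fluorescence intensity and analysed as gain of signal against DMSO as baseline.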
Retinoic acid receptor RXR-alpha (Homo sapiens), sequence (P19793 whole entry, looked up, the tested form may be a part): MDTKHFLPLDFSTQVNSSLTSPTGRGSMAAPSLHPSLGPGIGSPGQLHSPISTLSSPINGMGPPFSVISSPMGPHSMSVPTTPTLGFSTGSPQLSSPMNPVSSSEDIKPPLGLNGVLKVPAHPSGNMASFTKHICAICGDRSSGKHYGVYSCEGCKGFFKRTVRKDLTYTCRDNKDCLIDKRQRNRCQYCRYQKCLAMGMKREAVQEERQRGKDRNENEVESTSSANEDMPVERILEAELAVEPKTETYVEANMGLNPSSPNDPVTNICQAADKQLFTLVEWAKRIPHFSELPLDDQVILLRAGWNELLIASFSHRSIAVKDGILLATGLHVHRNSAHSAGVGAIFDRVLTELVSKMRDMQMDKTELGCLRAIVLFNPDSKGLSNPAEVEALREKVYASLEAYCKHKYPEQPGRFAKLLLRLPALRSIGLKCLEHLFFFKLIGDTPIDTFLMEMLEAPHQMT

Experiment [2] has the same target. The experiment can be described thus: OT_NURR1_NURR1RXRa_1440: Odyssey Thera (OT) 24-hour HEK293T Protein Complementation Assay for Nurr1/retinoid X receptor (RXR) (AID 2283386; active = hit-call score of the fitted dose curve at least 0.9, where 1 is the maximum). The procedure, abridged: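 HEK293T cells were dosed with compound and read 24 h later by fluorescence intensity in a protein-fragment complementation format, where Nurr1–RXRα interaction reconstitutes a split reporter. Activity was fitted as gain of signal relative to DMSO baseline.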

Experiment [3] deals with Peroxisome proliferator-activated receptor gamma (Homo sapiens) (UniProt P37231). The experiment can be described thus: OT_PPARg_PPARgSRC1_1440: Odyssey Thera (OT) 24-hour Protein-Complementation Assay for Peroxisome Proliferator-activated Receptor Gamma/ SRC-1 Co-activator (AID 2283388; active = hit-call score of the fitted dose curve at least 0.9, where 1 is the maximum). In outline: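 HEK293T transiently transfected with PPARg/SRC-1 split-Venus YFP fusions 48 h before dosing, then treated 24 h at 37C. Fixed cells imaged; nuclear/cytoplasmic 488 nm fluorescence ratio, gain of signal versus DMSO.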
Peroxisome proliferator-activated receptor gamma (Homo sapiens), sequence (P37231 whole entry, looked up, the tested form may be a part): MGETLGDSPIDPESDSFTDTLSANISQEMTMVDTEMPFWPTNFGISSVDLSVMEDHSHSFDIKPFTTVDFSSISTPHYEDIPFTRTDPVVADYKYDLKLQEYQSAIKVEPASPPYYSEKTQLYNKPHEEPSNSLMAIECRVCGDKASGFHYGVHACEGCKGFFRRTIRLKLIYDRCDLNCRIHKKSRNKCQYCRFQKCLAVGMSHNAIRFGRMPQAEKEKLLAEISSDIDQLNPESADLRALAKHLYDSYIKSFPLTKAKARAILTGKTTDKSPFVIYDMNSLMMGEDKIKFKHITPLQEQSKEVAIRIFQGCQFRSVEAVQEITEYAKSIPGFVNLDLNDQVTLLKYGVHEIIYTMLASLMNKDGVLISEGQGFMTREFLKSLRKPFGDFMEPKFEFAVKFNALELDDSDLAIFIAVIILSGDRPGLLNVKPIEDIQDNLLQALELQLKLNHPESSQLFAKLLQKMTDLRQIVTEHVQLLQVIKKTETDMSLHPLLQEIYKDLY

Read-out in experiment [4]: Fatty acid synthase (Homo sapiens) (UniProt P49327)
The experiment can be described thus: LTEA_HepaRG_FASN: Life Technologies and Expression Analysis (LTEA) Assay for Fatty Acid Synthase (FASN) using HepaRG (AID 2283448). As to conditions: mRNA level, 48 h; actives raise or lower the signal. In outline: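 Differentiated human HepaRG cells were exposed for 48 h in serum-free induction medium to eight half-log concentrations up to 100 uM in 0.5% DMSO, in duplicate. FASN mRNA was quantified by TaqMan qRT-PCR, normalized to ACTB/GAPDH/POLR2A, and fitted bidirectionally against DMSO.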

Read-out in experiment [5]: Cyclin D2 (CCND2), CCND2 (gene 894)
The experiment can be described thus: LTEA_HepaRG_CCND2: Life Technologies and Expression Analysis (LTEA) Assay for Cyclin D2 (CCND2) using HepaRG (AID 2283449). The note with it: mRNA level, 48 h; actives raise or lower the signal. The procedure, abridged:
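Read-out is CCND2 mRNA level measured by qRT-PCR in human HepaRG liver cells and normalised to three housekeeping genes. Chemicals were applied for 48 h at up to 100 uM, with gain or loss fitted relative to 0.5% DMSO.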

Read-out in experiment [6]: Cyclin Dependent Kinase Inhibitor 1A (CDKN1A), CDKN1A (gene 1026)
The experiment can be described thus: LTEA_HepaRG_CDKN1A: Life Technologies and Expression Analysis (LTEA) Assay for Cyclin Dependent Kinase Inhibitor 1A (CDKN1A) using HepaRG (AID 2283450). As to conditions: mRNA level, 48 h; actives raise or lower the signal. The procedure, abridged:
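Differentiated HepaRG cells in serum-free induction medium, exposed 48 h in duplicate to eight half-log concentrations up to 100 uM in 0.5% DMSO. mRNA measured by TaqMan qRT-PCR, normalized to ACTB, GAPDH, POLR2A; bidirectional fit versus DMSO.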

Read-out in experiment [7]: Cyclin D1 (CCND1), CCND1 (gene 595)
The experiment can be described thus: LTEA_HepaRG_CCND1: Life Technologies and Expression Analysis (LTEA) Assay for Cyclin D1 (CCND1) using HepaRG (AID 2283451). As to conditions: mRNA level, 48 h; actives raise or lower the signal. The procedure, abridged:
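Differentiated HepaRG cells exposed 48 h in serum-free induction medium to eight half-log concentrations from 100 uM top, 0.5% DMSO, duplicates. CCND1 mRNA measured by Fluidigm TaqMan qRT-PCR, normalised to ACTB, GAPDH, POLR2A; bidirectional fit.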

Read-out in experiment [8]: catalase (CAT), CAT (gene 847)
The experiment can be described thus: LTEA_HepaRG_CAT: Life Technologies and Expression Analysis (LTEA) Assay for catalase (CAT) using HepaRG (AID 2283452). The note with it: mRNA level, 48 h; actives raise or lower the signal. In outline:
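Expression of CAT was quantified by TaqMan qRT-PCR with ACTB/GAPDH/POLR2A normalization after 48 h chemical exposure of HepaRG. Eight-point half-log series, top 100 uM, in 0.5% DMSO; gain or loss fitted against vehicle.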

Read-out in experiment [9]: Tumor necrosis factor receptor superfamily member 6 (Homo sapiens) (UniProt P25445)
The experiment can be described thus: LTEA_HepaRG_FAS: Life Technologies and Expression Analysis (LTEA) Assay for Fas cell surface death receptor (FAS) using HepaRG (AID 2283447). As to conditions: mRNA level, 48 h; actives raise or lower the signal. The procedure, abridged:
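FAS transcript level was measured by TaqMan qRT-PCR against three housekeeping genes after 48 h chemical exposure. Cells were HepaRG, 0.5% DMSO vehicle, with a top concentration of 100 uM and half-log dilutions over eight points, in duplicate.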

The nature of experiment [10]: CEETOX_H295R_11DCORT: CeeTox H295R High-throughput Steroidogenesis Assay for 11-Deoxycortisol (11DCORT) (AID 2283432).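 As to AC50: 11-deoxycortisol secreted into the medium measured by LC-MS/MS.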 The note with it: actives raise or lower the signal. In outline: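 H295R cells prestimulated 48 h with 10 uM forskolin, then exposed 48 h to chemical in 0.1% DMSO. 11-Deoxycortisol in medium quantified by HPLC-MS/MS after MTBE extraction; bidirectional fit versus DMSO. MTT viability read in same wells.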

Experiment [11] can be described thus: CEETOX_H295R_OHPREG: CeeTox H295R High-throughput Steroidogenesis Assay for OH-Pregnenolone (OHPREG) (AID 2283434). The note with it: actives raise or lower the signal. In outline: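 Hormone levels in spent medium were measured by tandem mass spectrometry following liquid-liquid extraction. Cells (H295R) had been forskolin-stimulated (10 uM, 48 h) before a 48 h chemical exposure at 0.1% DMSO, with activity fitted in both directions against DMSO.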

A short description of experiment [12]: CEETOX_H295R_OHPROG: CeeTox H295R High-throughput Steroidogenesis Assay for OH-Progesterone (OHPROG) (AID 2283435). As to conditions: actives raise or lower the signal. In outline: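 H295R human adrenal cells were prestimulated 48 h with 10 uM forskolin, then exposed 48 h to test chemical (0.1% DMSO final). 17alpha-hydroxyprogesterone in medium was measured by HPLC-MS/MS after MTBE extraction; bidirectional fitting vs DMSO.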

A short description of experiment [13]: CEETOX_H295R_CORTIC: CeeTox H295R High-throughput Steroidogenesis Assay for Corticosterone (CORTIC) (AID 2283437).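 Also: corticosterone secreted into medium quantified by mass spectrometry.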 As to conditions: actives raise or lower the signal. The procedure, abridged: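 Corticosterone secreted into medium is measured by reverse-phase HPLC with tandem MS following liquid-liquid extraction. Cells are forskolin-stimulated (10 uM, 48 h) before 48 h test exposure; activity fitted in both directions against DMSO.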

A short description of experiment [14]: CEETOX_H295R_CORTISOL: CeeTox H295R High-throughput Steroidogenesis Assay for Cortisol (AID 2283438).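 Also: cortisol secreted into medium quantified by LC-MS/MS.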 The note with it: actives raise or lower the signal. The procedure, abridged: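 H295R human adrenal cells were prestimulated 48 h with 10 uM forskolin, then exposed 48 h to test chemical (0.1% DMSO final). Medium cortisol was quantified by HPLC-MS/MS after MTBE extraction; bidirectional fitting relative to DMSO baseline.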

A short description of experiment [15]: CEETOX_H295R_DOC: CeeTox H295R High-throughput Steroidogenesis Assay for DOC (AID 2283439). As to conditions: actives raise or lower the signal. In outline: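 H295R adrenal cells prestimulated 48 h with 10 uM forskolin, then exposed 48 h to test chemical (0.1% DMSO final). Medium 11-deoxycorticosterone extracted with MTBE, quantified by HPLC-MS/MS; bidirectional fit versus DMSO baseline; MTT viability in same wells.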

Experiment [16] in a line: CEETOX_H295R_PROG: CeeTox H295R High-throughput Steroidogenesis Assay for Progesterone (PROG) (AID 2283442).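 As to AC50: human H295R adrenal cells primed with 10 µM forskolin before dosing.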 As to conditions: actives raise or lower the signal. In outline: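 H295R adrenal cells prestimulated 48 h with 10 uM forskolin, then exposed 48 h to test chemical in 0.1% DMSO. Progesterone in medium quantified by HPLC-MS/MS after MTBE extraction; viability checked by MTT in same wells.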

Experiment [17] can be described thus: CEETOX_H295R_ANDR: CeeTox H295R High-throughput Steroidogenesis Assay for Androstenedione (ANDR) (AID 2283436). The note with it: actives raise or lower the signal. In outline:
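Read-out is androstenedione secreted into medium, measured by tandem mass spectrometry after liquid-liquid extraction. Cells were H295R, dosed for 48 h per modified OECD 456; activity fitted in both directions relative to DMSO.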

The nature of experiment [18]: CEETOX_H295R_ESTRADIOL: CeeTox H295R High-throughput Steroidogenesis Assay for Estradiol (AID 2283440).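 Also: estradiol secreted into medium quantified by LC-MS/MS after dansyl derivatisation.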 The note with it: actives raise or lower the signal. The procedure, abridged: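 H295R cells pre-stimulated 48 h with 10 uM forskolin, then exposed 48 h to chemical in 0.1% DMSO. Medium estradiol quantified by MTBE extraction, dansyl derivatisation and HPLC-MS/MS; bidirectional fit versus DMSO; MTT viability required >/=70%.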

Experiment [19] can be described thus: CEETOX_H295R_ESTRONE: CeeTox H295R High-throughput Steroidogenesis Assay for Estrone (AID 2283441).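 Also: estrone secreted into medium measured by LC-MS/MS after dansyl derivatization.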 As to conditions: actives raise or lower the signal. The procedure, abridged:
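H295R cells; 48 h forskolin (10 uM) prestimulation; 48 h compound exposure, 0.1% DMSO final. Medium estrone: MTBE extraction, dansyl derivatization, HPLC-MS/MS. Bidirectional fit vs DMSO.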

Fatty acid synthase (Homo sapiens), sequence (P49327 whole entry, looked up): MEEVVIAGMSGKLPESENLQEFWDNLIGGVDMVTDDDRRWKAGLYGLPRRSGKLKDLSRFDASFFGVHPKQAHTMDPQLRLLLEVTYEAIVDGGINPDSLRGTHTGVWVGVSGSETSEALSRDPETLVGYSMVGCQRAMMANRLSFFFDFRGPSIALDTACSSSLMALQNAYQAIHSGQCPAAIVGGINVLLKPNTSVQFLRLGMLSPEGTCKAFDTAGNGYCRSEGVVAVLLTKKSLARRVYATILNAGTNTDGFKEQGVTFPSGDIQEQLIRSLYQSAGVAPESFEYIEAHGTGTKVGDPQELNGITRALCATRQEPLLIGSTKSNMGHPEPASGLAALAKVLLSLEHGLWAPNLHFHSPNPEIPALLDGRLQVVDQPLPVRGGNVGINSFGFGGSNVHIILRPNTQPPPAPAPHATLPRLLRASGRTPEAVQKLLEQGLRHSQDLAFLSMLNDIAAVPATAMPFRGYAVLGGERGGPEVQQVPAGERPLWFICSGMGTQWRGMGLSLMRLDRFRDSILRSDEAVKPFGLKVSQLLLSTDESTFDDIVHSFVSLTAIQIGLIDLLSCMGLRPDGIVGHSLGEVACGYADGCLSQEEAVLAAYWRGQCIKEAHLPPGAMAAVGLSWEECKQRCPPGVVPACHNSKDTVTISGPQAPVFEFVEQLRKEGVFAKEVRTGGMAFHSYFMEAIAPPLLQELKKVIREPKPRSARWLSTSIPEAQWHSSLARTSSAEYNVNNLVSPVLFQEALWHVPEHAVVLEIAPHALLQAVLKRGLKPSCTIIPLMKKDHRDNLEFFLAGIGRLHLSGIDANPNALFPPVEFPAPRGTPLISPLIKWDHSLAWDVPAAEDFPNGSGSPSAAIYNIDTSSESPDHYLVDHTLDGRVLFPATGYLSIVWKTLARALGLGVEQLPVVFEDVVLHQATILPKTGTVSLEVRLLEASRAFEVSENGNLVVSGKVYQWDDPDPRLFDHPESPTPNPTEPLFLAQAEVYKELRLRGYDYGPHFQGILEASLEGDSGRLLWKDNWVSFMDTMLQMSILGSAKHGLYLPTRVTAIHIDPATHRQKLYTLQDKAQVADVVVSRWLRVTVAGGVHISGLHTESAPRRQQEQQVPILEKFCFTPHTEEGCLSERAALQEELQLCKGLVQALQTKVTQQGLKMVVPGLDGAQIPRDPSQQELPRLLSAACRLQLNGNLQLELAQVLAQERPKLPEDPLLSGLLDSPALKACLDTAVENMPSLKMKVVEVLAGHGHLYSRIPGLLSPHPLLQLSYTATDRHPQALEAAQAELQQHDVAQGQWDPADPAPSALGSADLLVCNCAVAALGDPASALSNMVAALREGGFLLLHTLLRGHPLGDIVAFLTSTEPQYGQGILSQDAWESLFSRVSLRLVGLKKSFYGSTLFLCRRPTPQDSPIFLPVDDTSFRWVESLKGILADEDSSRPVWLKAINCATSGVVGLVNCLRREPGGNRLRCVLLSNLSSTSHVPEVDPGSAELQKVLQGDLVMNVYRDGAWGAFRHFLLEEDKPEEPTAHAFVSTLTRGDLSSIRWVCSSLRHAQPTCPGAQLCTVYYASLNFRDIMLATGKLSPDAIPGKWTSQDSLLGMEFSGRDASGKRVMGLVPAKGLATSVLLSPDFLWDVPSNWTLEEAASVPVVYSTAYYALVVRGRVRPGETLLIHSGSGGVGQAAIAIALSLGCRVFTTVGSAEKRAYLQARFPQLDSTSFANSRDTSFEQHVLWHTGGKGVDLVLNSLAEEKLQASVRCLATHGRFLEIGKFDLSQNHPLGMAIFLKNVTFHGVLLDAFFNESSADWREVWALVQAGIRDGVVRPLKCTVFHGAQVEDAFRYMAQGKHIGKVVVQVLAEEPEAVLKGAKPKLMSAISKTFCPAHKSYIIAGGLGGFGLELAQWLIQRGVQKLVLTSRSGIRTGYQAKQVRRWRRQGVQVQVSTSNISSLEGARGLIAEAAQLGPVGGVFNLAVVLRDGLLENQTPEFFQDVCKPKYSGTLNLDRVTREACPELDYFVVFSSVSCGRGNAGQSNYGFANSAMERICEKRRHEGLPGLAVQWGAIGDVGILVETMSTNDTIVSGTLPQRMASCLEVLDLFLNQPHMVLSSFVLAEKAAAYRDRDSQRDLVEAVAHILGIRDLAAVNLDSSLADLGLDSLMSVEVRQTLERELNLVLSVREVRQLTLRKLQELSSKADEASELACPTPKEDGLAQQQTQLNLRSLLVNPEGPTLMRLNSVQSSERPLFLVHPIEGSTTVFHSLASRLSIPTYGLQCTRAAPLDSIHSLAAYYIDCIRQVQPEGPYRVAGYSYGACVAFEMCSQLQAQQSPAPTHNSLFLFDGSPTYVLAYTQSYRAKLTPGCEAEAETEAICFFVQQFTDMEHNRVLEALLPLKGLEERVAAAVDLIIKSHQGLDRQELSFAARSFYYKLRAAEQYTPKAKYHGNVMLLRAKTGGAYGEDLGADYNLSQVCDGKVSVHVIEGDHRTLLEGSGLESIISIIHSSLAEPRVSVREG

Consider `Nc1ccc([N+](=O)[O-])cc1`, for which the compound was classed as inactive in [1], in [2], in experiment [3], in experiment [4], in [5] and in experiment [6]. The compound was classed as inactive in experiment [7] and in experiment [8]. Also, the AC50 in experiment [2] is 26.9 µM (active).

Consider `CCCCOC(=O)c1ccccc1C(=O)OCc1ccccc1`, for which the compound was classed as inactive in experiment [1], in experiment [2], in experiment [3], in [9], in experiment [4] and in experiment [5]. For the same compound, the call in [6], in [7] and in [8] was inactive.

For `Nc1ccc(Oc2ccc(N)cc2)cc1`, the compound was classed as inactive in experiment [1], in experiment [2], in experiment [3], in [12], in [9] and in experiment [4]. The result in [6], in experiment [7] and in experiment [8] was inactive. Also, the AC50 was 24.2 µM (active) in [10]; 5.04 µM (active) in [11]; 493 nM (active) in [13]; 26.9 µM (active) in experiment [14]; 1.21 µM (active) in experiment [15]; 9.14 µM (active) in experiment [16].

Turning to `CCC12COCN1COC2`, the call in experiment [1], in experiment [2], in [3], in experiment [9], in experiment [4] and in [5] was inactive. In addition, the compound was called inactive in [6], in experiment [7] and in experiment [8].

Turning to `CNC(=O)Oc1cccc2c1OC(C)(C)C2`, the call in [1], in [2], in [3], in [10], in [11] and in experiment [12] was inactive. The outcome in experiment [17], in experiment [13], in experiment [14], in [15], in experiment [18] and in experiment [16] was inactive. The outcome in experiment [4], in experiment [5], in experiment [6], in experiment [7] and in [8] was inactive. In addition, the AC50 in experiment [19] is 494 nM (active).

On to `C[N+](C)(C)CC1CO1` (centres undefined), for which the result in experiment [1], in [2], in experiment [3], in [4], in experiment [5] and in experiment [6] was inactive. In addition, the result in [7] and in experiment [8] was inactive.

As for `CC(C)COC(=O)c1ccccc1C(=O)OCC(C)C`, the compound was called inactive in experiment [1], in experiment [2], in experiment [3], in experiment [4], in experiment [5] and in experiment [6]. Moreover, the outcome in [7] and in experiment [8] was inactive.

For the compound `CC(C)(OOC(C)(C)c1ccccc1)c1ccccc1`, the AC50 in experiment [1] was 77.4 µM (active) and 93.2 µM (active); in experiment [2] it was 78.3 µM (active) and 78.5 µM (active). For the same compound, the compound was called inactive in [3], in [9], in experiment [4], in [6], in experiment [7] and in [8].

As to `CCC(C)c1ccc(O)cc1` (centres undefined), the call in experiment [1], in [2], in [10], in [11], in [13] and in experiment [14] was inactive. Moreover, the compound was classed as inactive in experiment [15], in experiment [16], in [9], in [4], in experiment [5] and in experiment [6]. The result in [7] and in experiment [8] was inactive. The AC50 in experiment [12] was 22.5 µM (active).

As to `O=C(Oc1ccc(Br)cc1)N1CCN2CCC1CC2`, the call in experiment [1], in experiment [2], in experiment [3], in [13], in experiment [14] and in [9] was inactive. Also, the compound was called inactive in [5], in [6], in experiment [7] and in experiment [8]. Besides, the AC50 was 6.83 µM (active) in [10]; 12.8 µM (active) in [12]; 1.06 µM (active) in experiment [15]; 1.3 µM (active) in [16]; 75.9 µM (active) in experiment [4].
